# Luciferase inh: blocks purified firefly luciferase enzyme activity | P08659 | AID 1347043 | purified P. pyralis luciferase, luminescence, biochemical | Potency, µM (series often up to 115 µM), most hits filed as inhibitors | 2.5% of 76,000 active; note: nearly all actives have a fitted effect of over 65% in size
#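 Luminescence read by CCD imager after adding enzyme (10nM final) to wells holding compound, titrated in qHTS. Substrates 10uM each D-luciferin and ATP; buffer 50mM Tris acetate pH 7.5, 10mM Mg acetate, Tween-20, BSA.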
# 3T3 cytotox: kills NIH 3T3 cells | NIH 3T3 viability, CellTiter-Glo ATP luminescence, 48-72 h | Potency, µM (highest dose often 96.7 µM), usual class: inhibitors | 4.3% of 94,000 active | AID 1345082; note: nearly all actives have a fitted effect of over 55% in size
#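 Cytotoxicity was measured by CellTiter-Glo ATP luminescence after 48 or 72 h compound exposure at 37 °C. Mouse NIH 3T3 fibroblasts were seeded at 400 cells/well and dosed by 23 nL pin transfer.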
# NPR1 antag: antagonists of human natriuretic peptide receptor Npr1; HEK293 hNpr1 GloSensor cGMP, ANP-stimulated luminescence; Potency, µM (series often up to 46.3 µM), hits mostly inhibitors; 1.6% of 76,000 active; AID 1347048; calls by dose curve; note: nearly all actives have a fitted effect of over 60% in size
# Target sequence (P16066 whole entry, looked up): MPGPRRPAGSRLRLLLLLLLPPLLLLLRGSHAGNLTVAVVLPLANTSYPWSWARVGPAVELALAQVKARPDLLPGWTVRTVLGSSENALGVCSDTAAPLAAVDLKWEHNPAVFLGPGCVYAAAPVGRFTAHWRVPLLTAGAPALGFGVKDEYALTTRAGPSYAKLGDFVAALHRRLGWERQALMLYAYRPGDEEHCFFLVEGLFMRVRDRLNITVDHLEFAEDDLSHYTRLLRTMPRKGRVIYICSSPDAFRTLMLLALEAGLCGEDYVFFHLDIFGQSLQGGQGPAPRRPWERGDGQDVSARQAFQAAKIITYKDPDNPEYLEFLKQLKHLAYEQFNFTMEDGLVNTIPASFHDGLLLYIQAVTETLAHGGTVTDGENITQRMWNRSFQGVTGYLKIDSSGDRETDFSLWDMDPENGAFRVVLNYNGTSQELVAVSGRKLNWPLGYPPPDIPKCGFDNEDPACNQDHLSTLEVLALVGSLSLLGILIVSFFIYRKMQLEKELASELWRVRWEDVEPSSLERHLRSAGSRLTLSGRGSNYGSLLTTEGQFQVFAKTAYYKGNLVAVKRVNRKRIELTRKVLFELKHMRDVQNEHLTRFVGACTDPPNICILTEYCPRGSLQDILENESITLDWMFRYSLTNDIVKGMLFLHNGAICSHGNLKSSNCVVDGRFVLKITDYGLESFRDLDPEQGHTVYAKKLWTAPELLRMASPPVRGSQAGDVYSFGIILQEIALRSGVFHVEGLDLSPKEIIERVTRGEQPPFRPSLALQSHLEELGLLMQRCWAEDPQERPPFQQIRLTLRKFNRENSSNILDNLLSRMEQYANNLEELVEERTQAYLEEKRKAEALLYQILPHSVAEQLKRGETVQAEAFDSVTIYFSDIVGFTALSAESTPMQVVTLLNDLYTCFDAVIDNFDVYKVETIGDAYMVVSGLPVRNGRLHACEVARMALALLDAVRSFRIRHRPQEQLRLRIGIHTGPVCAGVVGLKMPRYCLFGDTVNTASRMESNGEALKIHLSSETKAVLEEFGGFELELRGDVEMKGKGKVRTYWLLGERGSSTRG
#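 HEK293 cells stably expressing human Npr1 and cGMP GloSensor pGS-40F, loaded 2 h with 2% GloSensor reagent, given compound 30 min at room temperature. Luminescence read before and 20 min after 0.1 nM hNppA.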
# HEK293 tox: kills HEK 293 cells | HEK 293 viability, ATP luminescence (CellTiter-Glo), 48-72 h | Potency, µM (titrated, usually from 115 µM), most hits filed as inhibitors | 6.6% of 94,000 active | AID 1345083; note: nearly all actives have a fitted effect of over 60% in size
#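 HEK 293 cells at 250 cells/well were exposed to compounds by pintool transfer for 48 or 72 hr at 37 degree Celsius, 5% CO2. Viability was read as ATP-coupled luminescence with CellTiter-Glo after 10 min at room temperature.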
# A number is an active result; n = inactive; u = inconclusive; x = not tested or not shown. Most compounds without a hit are left out; they make up all but 11% or so of the library. Unless noted, calls come from the whole dose curve; as a rule, active = well fitted curve in the direction sought with a large enough effect; inconclusive = small, poorly fitted or top-dose-only effect, or another doubt; inactive = no such curve, though single readings can be large; an effect the other way counts as inactive or inconclusive.
SMILES,Luciferase inh,3T3 cytotox,NPR1 antag,HEK293 tox
COc1ccc(CC(=O)NC2CCN(c3nccc(Nc4ccc(OC)cc4)n3)CC2)cc1,x,35µM,x,40µM
Cc1ccc(NC(=O)COc2ccc(-c3nnc4n3CCCC4)cc2)cc1F,n,u,n,n
Cc1ccc(Nc2ccnc(N3CCN(C(=O)c4ccccc4C)CC3)n2)cc1,x,35µM,x,40µM
COCC(=O)NC1CCC12CCN(S(=O)(=O)c1ccc3c(c1)CCC3)CC2 (centres undefined),x,n,x,n
O=C(c1ccccc1)N1CCCC(C(=O)N2CCC(N3CCOCC3=O)CC2)C1 (centres undefined),x,n,x,n
O=C(NCCc1ccc(Cl)cc1)C1CCc2nnc(C3CCN([S+](=O)([O-])c4ccccc4Cl)CC3)n21 (centres undefined),x,u,x,n
CCOC(=O)C1(Cc2ccc(F)cc2F)CCCN(C(=O)Nc2ccc3c(c2)OCO3)C1 (centres undefined),u,u,n,u
COc1ccc(C(=O)N2CCC(C(=O)N3CCC(c4nc5ccncc5[nH]4)C3)CC2)cc1 (centres undefined),x,n,x,n
COc1ccccc1-c1cnc2n[nH]c(-c3ccc4c(c3)OCO4)c2n1,n,35µM,u,35µM
Cc1ccc(-n2nc3n(c2=O)CCN(C(=O)NC2CCCC2)C3)cc1,x,n,x,n
O=C(C1CCCC1)N1CC2(CCN(C3CCCCC3)C2)Cc2ccccc21 (centres undefined),x,u,x,45µM
O=C(NCc1ccccn1)c1ccc2nnc(CC3CC3)n2c1,x,n,x,n
COc1cc(OC)cc(OCc2nc3c(n2Cc2ccccc2)C(=O)N(Cc2cccc(Cl)c2)CCN3)c1,n,22µM,n,40µM
Clc1ccc(-c2cnc3n2C[C@H](CNC2CCOCC2)OC3)cc1,n,89.1µM,n,u
CCN1CCN(C[C@@H]2CN(Cc3ccccc3OC(F)F)C[C@@H]2CO)CC1,n,n,n,n
Cc1cccc(S(=O)(=O)Nc2cccn3nc(C4CCC4)nc23)c1,n,44.7µM,n,u
c1cnc(-c2noc(-c3nc(-c4ccc5c(c4)OCO5)no3)n2)cn1,n,n,n,n
O=C(NCc1ccccc1Cl)c1nc2cccnc2n(CCc2ccccc2)c1=O,x,n,x,n
O=C(Nc1cccc(F)c1)N1Cc2[nH]cnc2C[C@H]1c1nc(-c2ccccc2)no1,n,u,n,71µM
COC(=O)[C@@H]1Cc2c([nH]c3ccccc23)[C@H]2C[C@@H](NCCCn3ccnc3)C[C@@H](c3ccccc3)N21,n,20µM,n,u
O=C1[C@@H]2C[C@@H](CN2Cc2nccs2)Oc2ccccc2N1Cc1ccc(OC(F)(F)F)cc1,n,u,n,u
O=C1NCc2ccccc2CC12CCN(Cc1ccncc1Cl)CC2,x,n,x,n
COCCn1cc2c3c(cccc31)CN(C(=O)CCCc1ccccc1)CC2,n,u,n,u
O=C(NCc1ccccc1F)c1ccc2c(c1)CN(Cc1ccccc1F)CCO2,x,u,x,45µM
O=C(C[C@@H]1CCNC[C@@H]1Cc1cc(-c2ccccc2)on1)N1CCCCC1,n,u,n,u
SMILES,Luciferase inh,3T3 cytotox,NPR1 antag,HEK293 tox
O=C(Nc1nn(-c2cccc(F)c2)c2cccc(N3CCOC3=O)c12)C1CCC1,n,n,n,n
O=C(COc1ccc(-c2nnc3n2CCCC3)cc1)Nc1ccccc1,n,n,n,n
O=C(C1CCCCC1)N1Cc2[nH]cnc2C[C@H]1c1nc(-c2ccc3ccccc3c2)no1,u,79µM,n,u
CSc1ccc(-c2cccc(CN3CCC(NC(=O)Nc4ccccc4F)CC3)c2)cc1,x,13µM,x,18µM
CCCc1cc(N2CCC(NCc3cc(F)c(F)c(F)c3)CC2)nc(C)n1,n,u,n,50µM
Cn1ncc2c(C(=O)NCc3ccc(Cl)cc3)cc(-c3ccccc3C(F)(F)F)nc21,x,u,x,32µM
Cc1cc(F)ccc1OC1CN(Cc2ccc(N(C)C)cc2)C1,n,u,n,79.4µM
O=C(c1cccc(F)c1)N1CCCC(c2noc(COc3ccccc3F)n2)C1 (centres undefined),n,u,n,71µM
O=c1cc(N2CCOCC2)oc2c(NCC3CCOCC3)nccc12,n,28µM,n,n
Cc1ccc(C2=NC3(CCN(C(=O)c4ccc5c(c4)OCO5)CC3)ON2)cc1,35µM,n,n,u
COC(=O)c1ccccc1S(=O)(=O)N1CCC(c2cc(-c3cccc(C)c3)n[nH]2)CC1,n,39.8µM,n,44.7µM
Cc1ccc(Nc2ccnc(N3CCN(C(=O)Cc4ccc(F)cc4)CC3)n2)cc1,x,32µM,x,u
O=C(NCc1ccncc1)[C@@H]1C[C@@H](c2ccc(F)cc2)N(Cc2ccccc2)C1,n,n,n,u
CC(=O)N1CCC(=O)N(Cc2ccccc2)Cc2cc(F)ccc21,x,u,x,n
O=C(c1ccc2ccccc2c1)N1C[C@@H]2C[C@H](C1)c1ccc(NS(=O)(=O)Cc3ccccc3)c(=O)n1C2,n,79µM,n,u
O=C(C1CC=CC1)N1CCC2(CC1)N(Cc1ccccc1)C(=O)CS2(=O)=O,x,n,x,n
O=C(c1ccccc1C(F)(F)F)N1CCc2c(nc3cc[nH]n3c2=O)C1,n,n,n,n
O=C(COc1ccc(Cl)cc1)N1CCN(c2cc(-c3cccs3)[nH]n2)CC1,n,22µM,n,u
COc1ccccc1C(=O)NC1CCN(c2cc(-c3ccc(Cl)cc3)[nH]n2)CC1,n,u,n,u
OCc1cccc(-c2ccc3ncc(Nc4ccc(OCCN5CCCC5)cc4)n3n2)c1,n,u,n,100µM
CCN1c2cc(C(=O)NCc3cc(F)ccc3F)ccc2C(=O)N2CCCCCC21 (centres undefined),n,u,n,u
CC(C)CCN1CC[C@H](c2nc3ccccc3[nH]2)C1,35µM,n,n,u
O=C(C1CCCN1C(=O)c1ccc(Cl)nc1)N1CCC(N2CCCC2=O)CC1 (centres undefined),x,n,x,n
Cc1ccc(C(=O)N2CCC3(CC2)N=C(c2cccc(Br)c2)NO3)cc1,n,16µM,u,u
C[C@]1(CO)[C@H]2Cc3sc(NC(=O)c4ccc(F)cc4)nc3[C@@H](CC(=O)N3CCOCC3)[C@]2(C)CC[C@H]1O,n,n,n,n
Cc1ccc(C(=O)N2CCN(c3cc(-c4cccs4)[nH]n3)CC2)cc1,n,12.6µM,n,u
CC(=O)N1CCN(C(=O)C2CCCN2c2nccc(Nc3ccc(C)cc3)n2)CC1 (centres undefined),x,n,x,n
CNC(=O)c1cc(-c2ccc(CO)cc2)cc2c1OCCN2Cc1cccnc1,n,45µM,n,n

# Bioassay records as filed in PubChem.
